Assay outcomes from PubChem.
JMJD2A Tudor inh: blocks the human JMJD2A Tudor domain. AlphaScreen JMJD2A-Tudor / H3K4me3 peptide binding. Potency, µM (highest dose often 114 µM), inactives show at the highest dose activity change, negative = inhibition, hits mostly inhibitors. actives 4.4% (n = 390,000). AID 504339. O75164; note: % is set by controls: 0 for no effect and ±100 for the full control effect; nearly all actives have a fitted effect of over 50% in size
GLS inhibitor: glutaminase GLS (human) inhibition; O94925; GLS enzymatic activity, qHTS titration; Potency, µM (titrated, usually from 45.5 µM), without a hit: at the highest dose activity change, negative = inhibition, most hits filed as inhibitors; actives 0.21% (n = 410,000); note: % is set by controls: 0 for no effect and ±100 for the full control effect
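Read-out is an Amplex red fluorescence increase coupled through glutamate oxidase and HRP, measured before and after 30 min room-temperature incubation. hKGA is in 45 mM KH2PO4 (pH 8.2) with 0.02% Tween-20; glutamine added as 1mM solution.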
BAZ2B block: inhibitors of human BAZ2B bromodomain | Q9UIF8 | AlphaScreen BAZ2B-H3K14Ac peptide displacement | Potency, µM (series often up to 114 µM), without a hit: at the top dose activity change, negative = inhibition, usual class: inhibitors | actives 4.4% (n = 360,000) | AID 504333; note: % is set by controls: 0 for no effect and ±100 for the full control effect; nearly all actives have a fitted effect of over 60% in size
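Compounds, titrated to a top concentration of 110 uM, were incubated 30 min at room temperature with preformed BAZ2B/acetyl-K14 H3 peptide complex (50 nM each). Proximity signal was measured by AlphaScreen after 20 min with beads.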
HP1b chromo inh: blocks HP1-beta chromodomain binding to methylated histone tails. AID 540317. actives 0.56% (n = 390,000). Potency, µM (top dose mostly 114 µM), for inactives: at the highest dose activity change, negative = inhibition, usual class: inhibitors. AlphaScreen HP1-beta / biotin-H3K9me3 peptide binding. P83916; note: nearly all actives have a fitted effect of over 70% in size
Target sequence (P83916 whole entry, looked up): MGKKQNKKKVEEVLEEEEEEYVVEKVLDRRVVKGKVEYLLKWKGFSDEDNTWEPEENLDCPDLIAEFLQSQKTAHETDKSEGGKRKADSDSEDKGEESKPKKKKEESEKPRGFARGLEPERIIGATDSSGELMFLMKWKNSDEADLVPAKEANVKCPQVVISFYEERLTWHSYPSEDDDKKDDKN
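HP1-beta protein (50 nM final) preincubated 30 min at room temperature with biotinylated H3(1-18)K9me3 peptide (50 nM) in PBS pH 7.4, 0.01% Tween-20, then compound added for 30 min. AlphaScreen streptavidin donor/nickel chelate acceptor beads (10 ug/mL final), 30 min dark, luminescence read.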
G9a inh: blocks human histone lysine methyltransferase G9a; G9a H3K9 monomethylation, AlphaScreen, 2 h; Potency, µM (series often up to 102 µM), inactives show at the top dose activity, negative = inhibition, actives largely listed as inhibitors; actives 8.8% (n = 350,000); AID 504332; note: % is set by controls: 0 for no effect and ±100 for the full control effect; nearly all actives have a fitted effect of over 75% in size
Target sequence (Q96KQ7 913-1193 limits assumed): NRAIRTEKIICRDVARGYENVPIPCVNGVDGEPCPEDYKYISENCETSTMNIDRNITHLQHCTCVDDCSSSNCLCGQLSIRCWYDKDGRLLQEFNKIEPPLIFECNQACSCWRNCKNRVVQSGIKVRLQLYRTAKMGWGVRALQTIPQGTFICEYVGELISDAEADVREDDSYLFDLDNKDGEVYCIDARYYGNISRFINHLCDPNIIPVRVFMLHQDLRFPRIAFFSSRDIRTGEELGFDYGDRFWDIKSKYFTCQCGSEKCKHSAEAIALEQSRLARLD
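AlphaScreen read-out: biotin-H3K9 peptide (500 nM) methylation by 20 nM enzyme with 20 uM SAM, 2 h at room temperature after 15 min compound preincubation; anti-monomethyl H3K9 antibody plus donor/acceptor beads, 10 min dark.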
An asterisk follows results filed as active; u = inconclusive; x = not tested or not shown; ! = repeats disagree; [ ] = another dose, or the depositor's remark. Hits are enriched below; roughly 10% of the tested compounds scored in any of these assays. Calls come from the whole dose curve; as a rule, active = well fitted curve in the direction sought with a large enough effect; inconclusive = small, poorly fitted or top-dose-only effect, or another doubt; inactive = no such curve, though single readings can be large; an effect the other way counts as inactive or inconclusive. Potency is the fitted concentration of half-maximal effect.

SMILES | JMJD2A Tudor inh | GLS inhibitor | BAZ2B block | HP1b chromo inh | G9a inh
COc1ccc(C2Nc3ccc(NC(=O)CO)cc3C(=O)N2Cc2cccc(Cl)c2)cc1COc1ccc(NC(C)=O)cc1 (stereo unspecified) | 56µM* | x | x | -9% | x
CCC(=O)N1CCc2cc(S(=O)(=O)CCC(=O)Nc3ccc(OC)cc3)ccc21 | 11% | 3% | -3% | 36% | x
Nc1nonc1-n1nnc(C(=O)N/N=C\c2cccc(Cl)c2)c1CN1CCOCC1 | -12% | -3% | -1% | 22% | 40µM*
Cc1ccn2c(-c3csc(NCc4ccccc4)n3)c(C)nc2c1 | 56µM* | 10% | 32µM* | u | 5µM*
COc1cc(C(=O)NCCOc2ccc(Cl)cc2)ccc1OCc1c(C)noc1C | -8% | 7% | 0% | 13% | 19%[2.33 µM]
O=C(CSc1nc2c([nH]c3ccccc32)c(=O)n1-c1ccc(F)cc1)N1CCc2ccccc21 | -14% | -15% | 1% | 9%[57 µM] | 3%[59 µM]
C=CCOc1ccc(/C=C2\SC(=S)N(NS(=O)(=O)c3ccccc3)C2=O)cc1 | u | 18% | 50µM* | -25% | 27%[2.33 µM]
Cc1ccc(-c2c3c([nH]c(=S)c2C#N)CCCC3)o1 | 40µM* | u | 50µM* | u | 4.5µM*
CC1=CC(C)(C)N(C(=O)CSc2nncn2C)c2ccccc21 | -7% | -3% | 8% | 27% | 13%[59 µM]
Cc1ccc(CSc2ccc(-c3ccco3)nn2)cc1 | -3% | -1% | -36% | 36% | 18µM*
O=C(O)COc1ccc(C(NC(=O)c2c(F)cccc2F)NC(=O)c2c(F)cccc2F)cc1 | -12% | -1% | u | 32% | 6%
CC1=C(c2ccc(C)c(C)c2)S(=O)(=O)N=C1N1CCC(C(=O)NCCc2ccc(Cl)cc2)CC1 | -10% | -6% | 6% | 66% | 25%[59 µM]
O=C(NCc1ccco1)c1cccs1 | -9% | -7% | -9% | 26% | 40µM*
CCOc1ccc(CN2CCN(S(=O)(=O)c3ccc(NC(C)=O)cc3)CC2)cc1 | 7.9µM* | -19% | 25µM* | 35µM* | 22µM*
CCN(CC)C(=O)[C@H]1C[C@H](CC(=O)NCc2ccco2)C(=O)N2CCc3c([nH]c4cc(-c5ccco5)ccc34)[C@]12C | 50µM* | 5% | x | u | x
[O-][n+]1ccccc1/C=C/c1ccccc1 | -3% | 5% | x | 9% | x
Cc1nc(N)sc1C(=O)Nc1ccccc1 | u | 15% | -29% | 24% | 50µM*
COc1ccc(CN2C[C@@H](CO)O[C@@H](n3cnc4c(N5CCOCC5)ncnc43)C2)cc1 | x | -11% | x | x | x
N#Cc1c(N)sc(=S)c2c1CCCCC2 | 45µM* | 32% | 50µM* | -49% | 4.5µM*
CC(=O)N1CCN(c2ccc(NCc3ccccc3)cc2)CC1 | u | 63% | u | -8% | 14µM*
CN(C1=C(N2CCCCC2)C(=O)c2ccccc2C1=O)c1ccccc1 | 4µM* | 0% | 2.8µM* | u | 3.5µM*
O=C(Nc1nnc(Cc2ccc(Cl)cc2)s1)C1CCCO1 (stereo unspecified) | 1% | -3% | -22% | -12% | 28µM*
CCCc1nnc(SCc2ccc(OC)cc2)n1N | 14µM* | u | 4% | u | -27%[12.7 µM]
Cn1cnc(S(=O)(=O)N2CCC(C(=O)N3CCN(c4ccc(Cl)cc4)CC3)CC2)c1 | -7% | 8% | -8% | 19% | 2%[59 µM]
Cc1ccc(CNC(=O)c2ccc3c(c2)NC(=O)C(CS(=O)(=O)Cc2ccc(F)cc2)N3)cc1 (stereo unspecified) | -6% | 13µM* | 8%[57.1 µM] | -3% | u
SMILES | JMJD2A Tudor inh | GLS inhibitor | BAZ2B block | HP1b chromo inh | G9a inh
C=CCn1c(C(CCC(C)C)CC(C)(C)O)n[nH]c1=S (stereo unspecified) | 7.1µM* | u | 10% | -8% | u
COc1ccc(CN2C[C@H](C)[C@@H](CC(=O)NCc3ccccc3)C2=O)cc1 | -10% | 5% | 1%[57.1 µM] | 4% | 50µM*
CCOc1ccccc1C(=O)NCc1ccc2c(c1)OCO2 | 13% | -6% | -4% | 40% | 9%[12.7 µM]
COc1ccc(Nc2nc(N)nc(CN3CCOCC3)n2)cc1 | 50µM* | 7% | 79µM* | -5% | -1%
CCN(CC)CCOCCOC(=O)C(CC)(CC)c1ccccc1 (tested in a mixture with another compound) | x | 4% | x | x | -1%[59 µM]
NS(=O)(=O)c1ccc(NC(=S)NC(=O)C2CCCC2)cc1 | -14% | -5% | -23% | 34% | 71µM*
CCCC(=O)NC(=S)NNC(=O)c1ccc([N+](=O)[O-])cc1 | 71µM* | 9% | 9% | -6% | 3.2µM*
CCC12CN3CC(C)(CN(C1)C3c1ccc(O)cc1O)C2=O (stereo unspecified) | -13% | -1% | -16% | 13% | u
CC(c1ccc(F)cc1)n1c(-c2cccs2)n[nH]c1=S (stereo unspecified) | u | -6% | -31% | 20% | 5µM*
CCOc1ccc(C(=O)Nc2cc3c(cc2N2CCCC2)n(C)c(=O)c(=O)n3C)cc1OCC | -12% | -2% | -33% | 25% | u
Brc1ccc(-c2nc3ncccn3c2NC2CCCCC2)o1 | -34%[57.1 µM] | -20% | -33% | u | 10µM*
CCN=c1scc(-c2ccc3c(c2)NC(=O)CO3)n1N=C1CCCC1 | u | -1% | 50µM* | u | u
CCCN(CCC)CC(O)CN(c1cc([N+](=O)[O-])ccc1OC)S(=O)(=O)c1ccccc1 (stereo unspecified) | -26% | 6% | -36% | 21% | 56µM*
CC1(C(=O)Nc2cccc(NS(C)(=O)=O)c2)Cc2c(-c3ccc(C(N)=O)cc3)ccnc2O1 (stereo unspecified) | x | 2% | x | x | x
CCC(C(=O)O)n1c2ccccc2c2cn[nH]c(=O)c21 (stereo unspecified) | -12% | -5% | 4% | 30% | 45µM*
Cc1ccc(C(=O)NCC(=O)OC(C)C(=O)Nc2ccc(N(C)C)cc2)cc1C (stereo unspecified) | u | -1% | u | u | 25µM*
O=C(CCC(=O)N1CC2CCCN2c2ccccc21)NCc1ccccc1F (stereo unspecified) | 45µM* | 9% | -32% | 35% | -26%[59 µM]
CCOC(=O)c1sc(=S)sc1SCc1cccc(C(F)(F)F)c1 | -28% | 3% | -35% | -16% | 32µM*
C/C(COc1ccccc1)=N\NC(=O)c1nnn(-c2nonc2N)c1CSc1ccc(C)cc1 | x | 8% | x | x | x
O=C(NCc1ccccn1)C(=O)C1C(=O)Nc2ccccc21 (stereo unspecified) | -4% | 22% | 79µM* | 32% | 50µM*
CC(C)OCCCNC(=O)CN1C(=O)COc2ccc(S(=O)(=O)N3CCOCC3)cc21 | -16% | 1% | -13% | 27% | u
Cc1ncc(C[n+]2csc(CCOC(=O)CC3C4CC5CC(C4)CC3C5)c2C)c(N)n1 (stereo unspecified) | -8%[57.1 µM] | 11% | -29% | 73% | 50µM*
CCOCCCNS(=O)(=O)c1ccc(NC(=O)c2ccc([N+](=O)[O-])cc2Cl)cc1 | -17% | 2% | -2% | 14% | 18%[59 µM]
O=C1c2ccccc2C(=O)c2c(O)c(O)cc(O)c21 | 22µM* | u | x | 11µM* | u
CCOC(=O)N1CCN(C(=O)c2ccc(S(=O)(=O)Nc3ccc(C)cc3)cc2)CC1 | -19% | 11% | x | 34% | x
Cn1c(NC(=O)/C=C/c2ccccc2)cc(=O)n(C)c1=O | -10% | -4% | 4% | 14% | 7%[59 µM]
O=C(CN1C(=O)COc2ccc(S(=O)(=O)N3CCCCCC3)cc21)NCCc1ccccc1 | -17% | -8% | -16% | 0% | -27%[59 µM]
